Out of some 97,000 compounds screened, about 140 (0.14%) were called active. Shown is part of a subset that was picked to be rich in actives. A number with no mark means an inactive call.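 Rule for the calls: active = inhibition above the screen-wide mean inhibition plus 3 SD (cut at about 15% in these data); inactive = the rest.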
The compounds below were run against Ephrin type-B receptor 4 (Homo sapiens) (UniProt P54760) (assay: EphB4-ephrin-B2 interaction antagonists, primary screen, biochemical, TNYL-RAW peptide probe, fluorescence polarization (AID 720;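 note: 0% = DMSO wells and 100% = excess unlabeled TNYL-RAW peptide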)). Details: EphB4 LBD / TNYL-RAW-Alexa532 peptide, at 7 µM, stronger effect = higher value.
Chain of Ephrin type-B receptor 4 (Homo sapiens) (P54760 whole entry, looked up, the tested form may be a part): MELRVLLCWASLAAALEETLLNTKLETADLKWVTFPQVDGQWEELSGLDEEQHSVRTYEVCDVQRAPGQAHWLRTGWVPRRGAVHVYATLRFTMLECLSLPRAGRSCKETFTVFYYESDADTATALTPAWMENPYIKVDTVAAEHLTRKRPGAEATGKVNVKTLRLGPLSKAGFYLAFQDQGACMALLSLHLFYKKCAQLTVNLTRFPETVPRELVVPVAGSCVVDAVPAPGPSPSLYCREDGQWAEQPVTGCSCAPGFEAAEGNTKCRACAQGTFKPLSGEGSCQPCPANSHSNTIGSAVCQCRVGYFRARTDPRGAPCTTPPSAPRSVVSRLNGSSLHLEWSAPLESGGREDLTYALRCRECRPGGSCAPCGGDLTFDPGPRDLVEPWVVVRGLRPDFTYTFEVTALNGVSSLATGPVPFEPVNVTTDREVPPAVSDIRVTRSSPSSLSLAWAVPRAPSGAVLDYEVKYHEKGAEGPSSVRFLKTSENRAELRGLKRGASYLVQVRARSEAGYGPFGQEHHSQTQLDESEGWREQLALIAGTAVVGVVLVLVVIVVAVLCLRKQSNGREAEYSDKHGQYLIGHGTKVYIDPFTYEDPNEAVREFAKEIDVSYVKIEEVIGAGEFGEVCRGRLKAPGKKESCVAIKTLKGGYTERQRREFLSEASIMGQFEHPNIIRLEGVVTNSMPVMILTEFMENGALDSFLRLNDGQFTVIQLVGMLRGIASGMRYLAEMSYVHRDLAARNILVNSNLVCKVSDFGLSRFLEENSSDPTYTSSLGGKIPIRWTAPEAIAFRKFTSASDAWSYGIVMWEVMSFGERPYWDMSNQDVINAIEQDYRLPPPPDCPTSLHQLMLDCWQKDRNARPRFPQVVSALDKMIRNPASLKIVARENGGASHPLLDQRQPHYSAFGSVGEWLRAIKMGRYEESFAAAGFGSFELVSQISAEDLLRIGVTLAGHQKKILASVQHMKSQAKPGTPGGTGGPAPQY

Compound | inhibition
COc1ccc2c(c1)C(C)=CC(C)(C)N2C(=O)Nc1ccccc1 | 6.35%
CC(C)Oc1ccc(Oc2ccc(C(F)(F)F)cn2)cc1 | -4.38%
Cc1cc(=O)oc2cc(OC(C)C(=O)Nc3ccc(N4CCOCC4)cc3)ccc12 (stereo not given) | 8.06%
N=c1c2c3c(sc2nc2n1CCCCC2)CCCC3 | 6.43%
COC(=O)/C(=C\Nc1ccccc1)NC(=O)c1ccc(Cl)cc1Cl | 2.49%
CC1=CC(C)(C)Nc2ccc(OC(=O)C(Cc3ccccc3)N3C(=O)C4CCCCC4C3=O)cc21 (stereo not given) | -0.93%
COC(=O)Nc1sc2nc(C)cc(C)c2c1-n1cccc1 | -5.41%
CCOC(=O)C1=C(CN2CCc3ccccc32)NC(=O)NC1c1cc(C)ccc1C (stereo not given) | -2.91%
COc1cc(C)c(C(C)C)cc1S(=O)(=O)n1ccnc1 | 1.74%
Cn1cnc([N+](=O)[O-])c1Nc1ccccc1O | 2.1%
CCCOC(=O)c1[nH]c2c(c1C)C(=O)CC(c1cccs1)C2 (stereo not given) | 3.13%
CCCCc1nnc(NC(=O)CSc2nc(C)cc(=O)[nH]2)s1 | 0.99%
Cc1ccsc1/C=C1\SC(N2CCOCC2)=NC1=O | -4.07%
O=C(Nc1sc2c(c1-c1nc3ccccc3[nH]1)CCCC2)C1CC1 | -2.93%
O=C1Nc2cc(Cl)c(Cl)cc2N(O)N1c1cc(Cl)cc(Cl)c1 | 2.41%
Cc1ccc(NC2(C#N)C(=O)Nc3ccccc32)cc1 (stereo not given) | 0.9%
COc1ccc(-c2noc(-c3ccc(C)cc3)n2)cc1 | -4.98%
Oc1ccc(CNc2ccccc2O)cc1 | -12.7%
CSc1cc(C)n(-c2ccccc2C)c(=S)c1C(C)=O | -5.85%
O=C(N/N=C\c1ccc(-c2ccc(Cl)c(Cl)c2)o1)C(=O)N1CCCC1 | -0.37%
O=C(NC1CC1)c1ccc2c(c1)NC(=O)c1ccccc1S2 | 0.56%
Cc1cccc(C)c1N1CCN(S(=O)(=O)N2CCOCC2)CC1 | 3.9%
O=C(ON=C1CCN(S(=O)(=O)c2ccccc2)CC1)c1ccc(Cl)cc1 | -2.79%
O=C(CSCc1ccc([N+](=O)[O-])cc1)NCCSCc1ccccc1 | 4.49%

Compound | inhibition
Cc1cccc(C)c1NC(=O)CCS(=O)(=O)c1cccc2nsnc12 | 7.08%
CCC(C)(C(=O)NC1CCCCC1)N(C)C(=O)c1ccc2c(c1)OCO2 (stereo not given) | 3.83%
Cc1cc(Nc2ccccc2)nc(N)n1 | -7.64%
Cc1cc2nc(C)n(CCCNC(=O)Nc3ccccc3)c2cc1C | -0.81%
CCOc1cc(N2CCOCC2)c(OCC)cc1NC(=O)COC(=O)[C@H](Cc1c[nH]c2ccccc12)NC(C)=O | 5.55%
CC(=O)c1cccc(NC(=O)N2CCCC2C(=O)NCCc2ccccc2)c1 (stereo not given) | 0.44%
Oc1ccc(/C=N/NC2=NCCCCC2)c(O)c1 | 2.04%
O=C(NCC(=O)N(Cc1cccs1)C(C(=O)NC1CCCCC1)c1ccco1)c1cccs1 (stereo not given) | -1.39%
S=C(NCCC1=CCCCC1)Nc1ccccc1 | 4.71%
O=[N+]([O-])c1ccccc1/C=N/n1c(COc2ccccc2)n[nH]c1=S | 2.36%
COc1cccc2c1OCC1COc3c(c(=O)n(C)c(=O)n3C)C21 (stereo not given) | 5.25%
O=C(COC(=O)c1n[nH]c2ccccc12)NCc1ccccc1 | 1.83%
COc1ccc(-c2csc3nc(-c4ccccc4F)oc(=O)c23)cc1OC | -10.2%
CCCCOc1ccc(CSC(=N)N)cc1[N+](=O)[O-] | -6.89%
COc1cccc(C(=O)NNC(=O)c2ccccc2Br)c1 | -7.4%
CCOc1ccc(NC(=O)CN(C)CC(=O)Nc2cccc(Cl)c2C)cc1OCC | -10.2%
ONC(=Nc1ccc(Cl)cc1)c1ccccc1Cl | -1.3%
O=C(Nc1ccccc1[N+](=O)[O-])C1C(c2ccccc2)=C1c1ccccc1 | 2.26%
C=CCOc1cccc(CNn2cn[nH]c2=S)c1 | -3.4%
O=C(OCN1C(=O)c2ccccc2C1=O)/C(=C\c1ccco1)NC(=O)c1ccccc1 | -9.89%
CCN(CC)C(=O)CN(c1cccc(OC)c1)S(=O)(=O)c1ccc(C)cc1 | -6.83%
Cn1c(CO)cnc1SCc1ccccc1 | 3.71%
Clc1ccc(COn2c(-c3ccc(Cl)cc3Cl)nc3ncccc32)cc1 | 1.17%
O=C(Nc1cccn(Cc2c(Cl)cccc2Cl)c1=O)c1ccc(Cl)cc1 | 4.57%

Compound | inhibition
Cn1c2ccccc2n2c(=O)c(=O)n(CC(=O)c3ccc(F)cc3)nc12 | 0.04%
O=C1c2ccccc2C(=O)N1CCCc1nc(-c2ccccc2)no1 | 5.53%
Cc1ccc(CCN2CC(C(=O)O)CC2=O)cc1 (stereo not given) | -3.41%
C=CCOc1c2ccc(C(=O)N(CC)c3ccc(OC)cc3)cc2nn1C | 0.66%
Nc1ccc(C(=O)OCC(=O)NC2CCCc3ccccc32)cc1[N+](=O)[O-] (stereo not given) | -2.7%
COc1ccc(CNC(=O)CCn2cccc2)cc1 | -2.06%
CCOC(=O)c1sc(C)c2c1NC(C)(c1cccc3ccccc13)NC2=O (stereo not given) | 13.2%
O=C(N/N=C/c1ccc(O)cc1)/C(=C/c1ccc([N+](=O)[O-])cc1)NC(=O)c1ccccc1 | -1.89%
CCCc1noc2c1/C(=N\O)CCC2 | 7.69%
O=C(NCCc1ccccn1)c1cc(C(=O)C2CCCCC2)c[nH]1 | 1.78%
O=S(=O)(NN=C1CCCCCCC1)c1ccc(Br)cc1 | 5.67%
CCn1nc(C)c(NC(=O)/C=C/c2ccc(OC)c(COc3ccc(Br)cc3)c2)c1C | 7.03%
CC(=O)c1cccc(NC(=O)N2CCCC2C(=O)NCCC(C)C)c1 (stereo not given) | 3.74%
CC(C)c1ccc(N2CCN(C(=O)c3ccccc3NC(=O)/C=C(\C(=O)O)c3ccccc3)CC2)cc1 | -2.32%
CC(=O)Oc1ccc(NC(=O)CCC2CCCCC2)c(C(=O)O)c1 | 4.49%
Cc1ccc(-c2nn(-c3ccccc3)cc2/C=N/NC(=O)c2ccc3c(c2)OCO3)cc1 | -6.96%
Cc1ccc(N2C(=O)CC(Sc3ncn[nH]3)C2=O)cc1 (stereo not given) | 0.58%
O=C(Cn1ccc([N+](=O)[O-])n1)NCc1cccs1 | -8.7%
CCOc1ccc(NC(=O)CCS(=O)(=O)c2ccc3c(c2)CCCN3C(=O)CC)cc1 | 8.53%
CCOc1cc(N2CCOCC2)c(OCC)cc1NC(=O)COc1cccc2cccnc12 | 17.3% (active)
CCC1CCCCN1C(=O)Nc1cccc(NC(=O)N2CCCCC2CC)c1 (stereo not given) | 16.1% (active)
Nn1c(Cc2cccc3ccccc23)nnc1SCC(=O)N1CC(=O)Nc2ccccc21 | 5.41%
Cc1ccc(C(=O)c2c(NC(=O)c3ccncc3)sc3c2CCCC3)cc1 | 1.3%
CC(=O)Nc1cccc(/C(C)=N/NC(=O)c2ccccc2Cl)c1 | 2.34%

Compound | inhibition
O=C(Nc1cccc(NC(=O)c2ccco2)c1)c1cnccn1 | -6.85%
Cc1cccc(N2CCN(C(=O)CN(C)S(=O)(=O)c3ccc4c(c3)CCC(=O)N4)CC2)c1C | 3.05%
COc1ccc(/C=C(/NC(=O)c2ccc(C)cc2)c2nc3ccccc3[nH]2)cc1OC | -1.55%
COc1ccc(NC(=O)/C(Cl)=C(/Cl)S(=O)Cc2ccc(C)cc2)cn1 (stereo not given) | 7.2%
CN1/C(=c2/s/c(=C3/C(=O)N(c4ccccc4)NC3=Nc3ccccc3)n(C)c2=O)C(C)(C)c2ccccc21 | 0.36%
O=C(NCCCCc1ccccc1)C1CC(c2ccc([N+](=O)[O-])cc2)=NO1 (stereo not given) | 1.72%
O=C(C1=C(O)C(=O)N(Cc2ccccc2)C1c1ccco1)c1ccco1 (stereo not given) | -8.37%
O=P(O)(CP(=O)(c1ccccc1)c1ccccc1)c1ccccc1O | 4%
O=C(Nc1cccc2ccccc12)N1CCN(Cc2ccc3c(c2)OCO3)CC1 | 0.42%
C=C(C)CNC(=S)/N=c1\scc(C)n1CC | -8.88%
Cc1cccc(NC(=S)Nc2ccc(Br)cc2)c1 | 1.26%
CN(C)/C=C(/C(=O)c1ccc(Cl)cc1)S(=O)(=O)c1ccccc1 | -11.6%
COCCN(C(=O)c1ccco1)c1nnc(-c2ccc(OC)cc2)s1 | 0.8%
CCCCNC(=O)CSc1nc2n[nH]c(C)c2c(=N)n1-c1cccc(Cl)c1C | 6.52%
CC1=NN(C(C)C)C(=O)C1 | -0.74%
COCCn1c(=S)[nH]c2cc(C(=O)NCCc3ccc(OC)c(OC)c3)ccc2c1=O | -6.01%
COc1ccc(/C(O)=C2\C(=O)C(=O)N(Cc3ccco3)C2c2ccc(OC)cc2OC)cc1 (stereo not given) | -7.3%
S=c1[nH]nc(CSCc2ccc(Cl)cc2Cl)n1-c1ccccc1 | 8.29%
O=S(=O)(N1CCOCC1)N1CCN(c2ccccc2F)CC1 | 20.7% (active)
CCCCNC(=S)NNC(=O)c1cc(C)on1 | -0.6%
O=C(COC(=O)c1ccc(S(=O)(=O)N2CCc3ccccc3C2)cc1)NC(=O)NCc1ccco1 | 3.64%
CCCCNC(=O)CSc1nc2ccc(NC(=O)CSc3nnc(COc4ccccc4C)n3C)cc2s1 | -4.14%
O=C(N/N=C\c1cccc(Br)c1)c1ccccc1-n1cccc1 | 1.13%

From PubChem BioAssay AID720 (The Scripps Research Institute Molecular Screening Center, 2007)
